According to PubChem BioAssay AID602245 (The Scripps Research Institute Molecular Screening Center, 2012):
Activity calls are given as the source filed them.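 How the source made its calls: active means compound that raised the calcium level needed for half-maximal fiber tension by more than 10% versus solvent alone; inactive means the rest.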

Assay: calcium desensitizers of cardiac fiber tension, late-stage follow-up, mechanism study for cardiac RTF inhibitor project, permeabilized porcine cardiac fibers, force transducer, powder samples (AID 602245)
Settings: pig permeabilized cardiac fiber tension, pCa50 shift, at 10 µM; delta pCa50: measured here: shift in calcium sensitivity, stronger effect = lower value; fold change of Ca2+ KD: stronger effect = higher value; maximal force change: measured here: effect on maximal fiber force

Question: With `NCCCCCCNS(=O)(=O)c1cccc2c(Cl)cccc12` as the compound, how does the delta pCa50 read?
Answer: -0.116

Question: And the fold change of Ca2+ KD?
Answer: 1.31 (active)

Question: And the maximal force change?
Answer: -4.5%
